Compound activity: PubChem, several laboratories
RecA splice inh = Mtb RecA intein splicing inhibitors, primary screen, biochemical, fluorescence, HTS. cell-free RecA intein splicing. inhibition, % (concentration not given with the values). 290,000 compounds, 0.75% hits; in the data active means inhibition above about 30%; inconclusive means no clear call, values can overlap the other calls;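 further: 0% = vehicle wells and 100% = reference inhibitor control wells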
GDH-TPI counter-1 = GDH-TPI coupling enzyme inhibitors, primary screen, artefact control for M. tuberculosis FBA inhibitor project, biochemical, absorbance, full deck | inhibition, % at 4.8 µM | 360,000 compounds, 1.2% hits | GDH-TPI coupled enzyme counterscreen, NADH absorbance | AID 588335, 2011; in the data active means inhibition above about 30%;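 further: 0% = DMSO wells and 100% = wells lacking the enzyme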
FBA Mtb inh = Mtb FBA enzyme inhibitors, primary screen, biochemical, fluorescence, strain H37Rv; inhibition, % at 1 µM; Fructose-bisphosphate aldolase (Mycobacterium tuberculosis (strain ATCC 25618 / H37Rv)), …; purified M. tuberculosis FBA, fluorescence read-out; AID 588726, 2011; 360,000 compounds, 2.3% hits; in the data active means inhibition above about 27%;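 further: 0% = vehicle and 100% = reference inhibitor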
Target sequence (P9WQA3 whole entry, looked up): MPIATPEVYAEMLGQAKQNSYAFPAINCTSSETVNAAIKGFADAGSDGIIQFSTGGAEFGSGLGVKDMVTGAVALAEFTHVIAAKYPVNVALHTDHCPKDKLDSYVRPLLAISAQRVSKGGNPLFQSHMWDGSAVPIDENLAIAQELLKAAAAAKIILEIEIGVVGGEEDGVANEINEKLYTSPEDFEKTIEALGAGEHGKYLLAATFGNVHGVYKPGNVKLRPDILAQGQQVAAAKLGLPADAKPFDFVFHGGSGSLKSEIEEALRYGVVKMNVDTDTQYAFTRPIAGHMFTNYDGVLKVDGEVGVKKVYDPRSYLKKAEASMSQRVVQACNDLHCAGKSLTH
Mtb UGM inh = M. tuberculosis UGM enzyme inhibitors, primary screen, biochemical, fluorescence polarization, single point | UDP-galactopyranose mutase (Mycobacterium tuberculosis (strain ATCC 25618 / H37Rv)), … | purified UGM, fluorescence polarization probe displacement | inhibition, % at 10 µM | 320,000 compounds, 0.06% hits; in the data active means inhibition above about 10%, passing the limit was not always enough; inconclusive means no clear call, values can overlap the other calls
Rv3671c inh = Rv3671c serine protease inhibitors, primary screen, biochemical, fluorescence polarization, M. tuberculosis H37Rv; inhibition, % at 5.96 µM; 320,000 compounds, 0.048% hits; P9WHR9; in the data active means inhibition above about 38%;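 further: extracellular domain of Rv3671c used as enzyme; 0% = enzyme with DMSO and 100% = no enzyme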
Mtb bLac sens = beta-lactam sensitization of Mtb H37Rv, H37Rv; M. tuberculosis H37Rv growth with meropenem, percent inhibition; inhibition, % at 25 µM; 330,000 compounds, 0.27% hits; AID 434955, 2010;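 further: growth measured after seven days incubation then overnight dye step; 0% = bacteria only wells and 100% = bacteria with antibiotic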
Mtb FBA inh conf = M. tuberculosis aldolase blockers, biochemical, fluorescence, strain H37Rv, confirmation. purified M. tuberculosis FBA, fluorescence read-out. 5,600 compounds, 78% hits. shares compounds with FBA Mtb inh. inhibition, % at 1 µM. AID 651616, 2012; in the data active means inhibition above about 27%;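 further: 0% = vehicle wells and 100% = reference inhibitor wells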
GDH-TPI counter-2 = GDH-TPI coupling enzyme inhibitors, artefact control for M. tuberculosis FBA inhibitor project, biochemical, fluorescence, high throughput; shares compounds with FBA Mtb inh; 5,600 compounds, 81% hits; GDH-TPI coupled enzyme counterscreen; inhibition, % at 1 µM; in the data active means inhibition above about 10%
GDH-TPI DR = GDH-TPI coupling enzyme inhibitors, dose response, artefact control for M. tuberculosis FBA inhibitor project, biochemical, fluorescence, IC50; shares compounds with FBA Mtb inh; GDH-TPI coupled enzyme assay, artifact counterscreen; IC50, µM; 170 compounds, 79% hits; AID 652145, 2013
The depositor's hits bear a star; ? = inconclusive; / = no result given; + = active, no number. Hits are enriched below; roughly 4% of the tested compounds scored in any of these assays. Unless noted, how the calls were made is not given here.

SMILES	RecA splice inh	GDH-TPI counter-1	FBA Mtb inh	Mtb UGM inh	Rv3671c inh	Mtb bLac sens	Mtb FBA inh conf	GDH-TPI counter-2	others
CC(=O)c1cc2ccccc2oc1=O	/	11.8	2.9	-2.8	-3.1	-5.3	/	/
[O-][n+]1c2ccccc2cc2ccccc21	-4.1	-15.5	73.2*	-0.9	13.2	-1.7	+	+
Cn1c(SCc2cccc(C#N)c2)nc2ccccc2c1=O	-0.5	5.5	28.6*	0.5	1.1	-2.1	8.5	6.6
Cn1cc(-c2nc3ccccc3[nH]2)c2ccccc21	2.2	19.0	43.9*	-0.2	8.4	-1.4	2.3	5.8
COc1ccccc1NC(=O)CCC(=O)Nc1cc(OC)c(NC(=O)c2cccs2)cc1OC	-0.2	5.2	0.7	0.1	8.1	9.1	/	/
COc1cc2c(cc1OC)C(C)N(C(=O)c1cc3c(s1)-c1ccccc1OC3)CC2 (configuration not stated)	12.3	18.8	58.8*	-0.7	-12.7	4.2	36.7*	32.6*
O=C(NNC(=O)c1cc(-c2ccco2)nc2ccccc12)c1ccccc1	-3.5	2.6	49.9*	1.3	-2.3	-4.4	67.8*	60.7*
CC(Nc1oc(-c2ccco2)nc1C#N)c1ccccc1 (configuration not stated)	2.8	13.0	49.4*	1.3	-11.1	3.5	0.2	-3.3
CCOC(=O)C1=C(C#N)C(C(=O)OCC)c2ncccc21 (configuration not stated)	/	13.4	10.7	/	/	/	/	/
COc1ccc(-c2c(-c3ccccc3OC)sc3ccccc23)cc1	-1.0	13.4	10.0	-0.3	-2.3	0.7	/	/
O=S1(=O)CCN(C2CCCCCCC2)CC1	/	-5.8	-3.8	/	/	/	/	/
C=CCNC(=S)N(C1CCCCC1)C1CCCCC1	1.8	6.2	3.1	0.6	-5.0	2.0	/	/
COc1ccc(-c2nc3cc([N+](=O)[O-])ccc3o2)cc1	-1.5	1.6	-0.1	-0.7	3.2	-4.5	/	/
CC(=O)Oc1ccc(N(C(C)=O)S(=O)(=O)c2ccc(Cl)cc2)c2ccccc12	/	-7.4	6.0	-2.2	-5.9	13.5	/	/
CCOC(=O)c1sc(Nc2ccccc2)nc1C	0.0	30.2	1.9	3.3	-14.9	-1.7	/	/
CSc1ncc(Cl)c(C(=O)Nc2nnc(SC/C=C/c3ccccc3)s2)n1	-2.4	14.8	-1.0	-0.3	-8.3	17.0	/	/
CCCOC(=O)c1ccc(Oc2coc3c(CN(CC)CC)c(O)ccc3c2=O)cc1	-11.3	22.1	55.2*	-0.2	-3.9	-7.3	16.0	12.3*
Cc1nn2c([nH]c(=O)c3ccccc32)c1C=O	-5.6	9.6	4.6	1.9	-4.6	-6.0	/	/
COC(=O)[C@]1(C)N[C@H](c2ccc(-c3cccc(Cl)c3)c(OC)c2)[C@@H]2C(=O)N(C)C(=O)[C@@H]21	/	0.5	37.9*	-0.2	-0.9	-7.5	46.8*	40.8*
Nc1ncnc2c(C3OC(CO)C(O)C3O)scc12 (configuration not stated)	/	10.3	73.6*	/	/	/	179.8*	119.4*
COc1ccc(C(=O)N2CC(c3ccccc3)CC2=O)cc1 (configuration not stated)	1.0	-3.4	1.3	-1.3	4.4	1.7	/	/
Cc1cccc(NC(=O)NN2CCN(C)CC2)c1C	-0.6	-11.3	-2.6	1.3	/	1.2	/	/
Cc1ccc(-c2cc(-c3ccc(F)cc3)c(C#N)c(N)n2)o1	-26.1	2.5	46.8*	3.4	-2.7	2.0	+	173.4*
C=COCCCNc1ncnc2sc(-c3ccccc3)cc12	5.1	12.9	38.1*	0.8	-17.8	47.0	51.4*	40.1*
CCCCCOC(=O)CSc1nnc(-c2ccccc2)c(=O)[nH]1	-1.1	4.9	-1.0	0.6	-4.6	3.1	/	/
SMILES	RecA splice inh	GDH-TPI counter-1	FBA Mtb inh	Mtb UGM inh	Rv3671c inh	Mtb bLac sens	Mtb FBA inh conf	GDH-TPI counter-2	others
CCOCN(C(=O)Cn1cnc2ccccc21)c1c(C)cccc1CC	0.2	3.7	-0.8	0.0	5.0	13.6	/	/
CCCNC(=O)c1ccccc1NC(=O)c1ccccc1SC	3.1	13.2	2.0	-0.3	-8.5	-2.3	/	/
Cc1ccc(S(=O)(=O)NNC(=O)c2ccccc2-n2cccc2)cc1	-5.4	4.1	31.6*	-0.6	11.3	-3.7	57.4*	51.9*
COc1cc(NC(=O)CSc2nc3ccccc3cc2C)c(C(=O)O)cc1OC	2.7	13.5	9.1	?	2.8	0.2	/	/
O=C(O)c1cc(O)ccc1O	/	3.6	87.0*	/	/	/	3.7	-4.7
O=C(NCc1cccnc1)c1ccc2c(c1)N(Cc1ccccc1)CCS2	-1.6	3.4	75.5*	0.8	-10.3	-1.6	162.9*	124.5*
COc1cc2c(cc1OC)-c1cc(N3CCCc4ccccc43)nc(=O)n1CC2	3.0	15.7	0.9	-2.4	-6.5	25.1	/	/
COc1ccc(C2CC(=O)C=C3c4ccc(OC)cc4CCC32)cc1 (configuration not stated)	/	25.7	4.3	/	/	/	/	/
Cc1ccc(/C=C(\NC(=O)c2ccccc2)C(=O)NCCc2ccccn2)o1	-3.1	5.0	-3.0	2.1	0.0	-6.3	/	/
CC(C)CNc1oc(-c2ccco2)nc1C#N	-1.0	7.3	72.0*	-3.5	0.5	2.1	97.0*	80.1*
Cc1ccc(S(=O)(=O)CCC(=O)N2CCN(c3ccccc3F)CC2)cc1	1.0	-5.5	-2.5	-0.3	2.5	4.0	/	/
CC1(CCc2ccc3c(c2)OCO3)NC(=O)c2ccccc2N1 (configuration not stated)	-7.2	-4.3	50.4*	2.4	6.7	6.1	149.8*	114.5*
COc1ccc(-c2coc3c(CN4CCCCC4C)c(O)ccc3c2=O)cc1 (configuration not stated)	-1.6	-2.2	77.6*	0.9	9.1	0.6	69.6*	45.6*
O=C1c2ccccc2NC(c2ccc(F)cc2)N1Cc1ccco1 (configuration not stated)	1.5	16.4	49.5*	-0.2	3.6	-3.9	85.3*	61.0*
